Records with an inconclusive call do not appear. Values without a mark were called inactive. Active and inactive are the calls of the source. Calls come from the whole dose curve; as a rule, active = well fitted inhibition curve with a large enough effect; inconclusive = small, poorly fitted or top-dose-only effect; inactive = no such curve, though single readings can be large or run the other way.
Each molecule was assayed against Cytochrome P450 3A4 (Homo sapiens) (UniProt P08684) (assay: qHTS for inhibitors of CYP3A4 against the NCATS DSHEA and TCM libraries (AID 1919971;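 for activity change, negative = inhibition: inhibition lowers luminescence from luciferin made by CYP3A4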)). Conditions: recombinant CYP3A4 enzyme activity, luminescence qHTS; series mostly up to 34.1 µM; activity change, negative = inhibition: at the top concentration.
Text: Assay Development and Screening Technology Laboratory (ADST)
National Center for Advancing Translational Sciences (NCATS), Rockville, MD
National Institute of Health (NIH), Bethesda, Maryland
Dietary Supplements and Natural Products have minor oversight of their safety and efficacy. We assembled a collection of Dietary Supplements and Natural Products (DSNP) as well as Traditional Chinese Medicinal (TCM) Plant extracts, which were screened against an in vitro panel of assays, including a liver cytochrome p450 enzyme panel, CAR/PXR signaling pathways, and P-gp transporter assays, to assess their activity. This pipeline facilitated the interrogation of Natural Product-Drug Interaction (NaPDI) through prominent metabolizing pathways. In addition, we compared the activity profiles of the DSNP/TCM substances with those of an approved drug collection. Many of the approved drugs have well-annotated mechanisms of action (MOA) while the MOAs for most of the DSNP and TCM samples remain unknown. Based on the premise that compounds with similar activity profiles tend to share similar targets or MOA, we clustered the library activity profiles to identify overlap with the NCATS Pharmaceutical Collection to predict the MOAs of the DSNP/TCM substances. Overall, we highlight four significant bioactivity profiles (measured by p-values) as examples of this prediction. To assess broad cytotoxicity, we employed screening against a HepG2 cell line. In addition, transporter-mediated drug interactions are utilized in the characterization of DDIs using a P-glycoprotein (P-gp) assays. To profile potential P-gp activity, a differential cell viability was measured against two cell lines: a parental KB-3-1 human cervical adenocarcinoma cell line and the drug-resistant subline KB-8-5-11 that overexpresses P-gp.
To this end, we profiled both collections for potential CAR and/or PXR activity, employing a previously published 1536-well qHTS assay.
[1] Lee TD, et al. A High-Throughput Screen of a Library of Therapeutics Identifies Cytotoxic Substrates of P-glycoprotein. Mol Pharmacol. Nov 2019;96(5):629-640. doi:10.1124/mol.119.115964
PROTOCOL TABLE (as described by Inglese J, Shamu CE and Guy RK. 2007)
SEQUENCE No. (e.g., 1, 2, 3, etc.); […] (e.g., Cells, Incubation, Reagent, etc.); VALUE; DESCRIPTION.
1; Reagent; 2 uL; cytochrome P450 enzyme and luciferin substrate or buffer only, white solid-bottom Greiner plate.
2; Compounds and control; 16 nL; Kalypsis pintool (Wako USA) equipped with a 1536-well pin head to transfer to the assay plates.
3; Incubation; 15 min; room temperature.
4; Reagent; 2 uL; nicotinamide adenine dinucleotide phosphate (NADPH).
5; Incubation; 30 - 45 min; room temperature in the dark.
6; Reagent; 4 uL; P450-Glo assay detection reagent.
7; Centrifuge; 1000 RPM; 15 seconds.
8; Incubation; 30 min; room temperature.
9; Read; Luminescence; ViewLux plate reader.
NOTES (numbers refer to Sequence numbers above)
1. A 2 uL mixture of corresponding enzymes and luciferin substrate (final concentrations CYP enzyme-specific and pro-luciferin substrate-specific) or minus-enzyme (assay buffer conditions supplied by the manufacturer for respective enzyme isoform; typically, 100 mM KPO4) and luciferin substrate were dispensed using a BioRAPTR FRD (Beckman Coulter, Brea, CA) into columns of a 1536-well white solid-bottom medium binding plate (Greiner Bio-One, Monroe, NC). Five isoforms of cytochrome P450 were used (CYP1A2, CYP2C9, CYP2C19, CYP2D6, and CYP3A4).
2. Substances (final concentrations of most substances ranged from 19.5 nM to 39.8 uM) and controls (CYP-specific) were transferred (16 nL) via pintool (Wako Automation, Richmond, VA). Intraplate controls furafylline (CYP1A2), sulfaphenazole (CYP2C9), ketoconazole (CYP2C19), quinidine (CYP2D6), and ketoconazole (CYP3A4) were used correspondingly.
3. Assay plates were incubated at room temperature for 15 min.
4-5. […]
% is set by controls: 0 for no effect and ±100 for the full control effect; potency is the fitted concentration of half-maximal effect.

Cytochrome P450 3A4 (Homo sapiens), sequence (P08684 whole entry, looked up): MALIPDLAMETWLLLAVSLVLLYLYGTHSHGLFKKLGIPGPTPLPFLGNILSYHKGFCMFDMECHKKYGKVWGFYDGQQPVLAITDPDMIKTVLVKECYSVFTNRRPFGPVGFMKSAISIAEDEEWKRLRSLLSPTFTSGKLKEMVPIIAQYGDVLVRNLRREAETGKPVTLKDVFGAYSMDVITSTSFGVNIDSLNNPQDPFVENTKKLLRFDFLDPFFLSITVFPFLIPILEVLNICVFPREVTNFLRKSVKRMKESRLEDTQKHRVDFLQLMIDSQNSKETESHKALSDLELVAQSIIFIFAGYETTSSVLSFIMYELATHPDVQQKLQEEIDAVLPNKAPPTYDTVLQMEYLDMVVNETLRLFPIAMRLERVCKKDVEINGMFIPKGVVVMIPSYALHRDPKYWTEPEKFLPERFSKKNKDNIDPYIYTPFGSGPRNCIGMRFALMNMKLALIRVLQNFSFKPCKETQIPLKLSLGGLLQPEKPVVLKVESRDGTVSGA

| SMILES | Potency | activity change, negative = inhibition |
| --- | --- | --- |
| COC(=O)C1=CO[C@@H](C)[C@@H]2CN3CC[C@@]4(C(=O)Nc5ccccc54)[C@@H]3CC12 (stereo not given in full) | 14.1 µM (active) | – |
| COC1=CC(=O)OC(CCc2ccccc2)C1 (stereo not given) | – | 21.5% |
| C=C[C@H]1CN2CC[C@@]3(C(=O)Nc4ccccc43)[C@@H]2C[C@@H]1/C(=C\OC)C(=O)OC | 12.6 µM (active) | – |
| CCCCCCCCCCCCCCCCCCCC(=O)O | – | -22.3% |
| C=C[C@H]1CN2CCc3c([nH]c4ccccc34)[C@H]2C[C@@H]1/C(=C\OC)C(=O)OC | 14.1 µM (active) | – |
| COC1=CC(=O)O[C@@H](/C=C/c2ccc3c(c2)OCO3)C1 | 14.1 µM (active) | – |
| C=CCc1ccc2c(c1)OCO2 | – | -8.71% |
| COC1=C[C@@]23CCN(C)[C@H](Cc4ccc(OC)c(O)c42)C3=CC1=O | – | -20% |
| O=S(=O)(O)O | – | -7.67% [at 58.3 µM] |
| COc1ccc2c(c1O)-c1c(OC)c(OC)cc3c1[C@H](C2)N(C)CC3 | – | -14.7% |

From PubChem BioAssay (NCATS)
